Measured values published in PubChem BioAssay (EPA / NIEHS).
“And” between values parts separate entries of the source, which are not always exact repeats. Equal values may be shown once. A structure can be active in one record and inactive in another. The source made the active and inactive calls. Rule for the calls: active = hit-call score of the fitted dose curve at least 0.9, where 1 is the maximum; inactive = score below 0.9.

Columns and labels:
[1] = read-out: Low-density lipoprotein receptor (LDLR), LDLR (gene 3949); assay: BSK_CASM3C_LDLR: BioMAP Diversity Plus: CASM3C Assay for Low-density lipoprotein receptor (LDLR) Biomarker Activity (AID 2283045); details: primary human coronary artery smooth muscle cells; actives raise or lower the signal;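 note: LDLR protein level on the cell surface quantified by ELISA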
[2] = read-out: Monocyte Chemoattractant Protein-1 (MCP1), CCL2 (gene 6347); assay: BSK_CASM3C_MCP1: BioMAP Diversity Plus: CASM3C Assay for Monocyte Chemoattractant Protein-1 (MCP1) Biomarker Activity (AID 2283046); details: primary human coronary artery smooth muscle cells; actives raise or lower the signal;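 note: MCP-1 level quantified by ELISA 24 h after dosing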
[3] = BSK_CASM3C_Proliferation: Cell Proliferation Assessment in the BioMAP Diversity Plus: CASM3C Assay (AID 2283047); details: primary human coronary artery smooth muscle cells;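 note: sulforhodamine B total protein stain as relative cell number at 560 nm; sub-confluent cells exposed 48 h before staining; fitted both ways against DMSO so gain or loss of cell number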
[4] = read-out: Monokine induced gamma interferon (MIG), CXCL9 (gene 4283); assay: BSK_CASM3C_MIG: BioMAP Diversity Plus: CASM3C Assay for Monokine induced gamma interferon (MIG) Biomarker Activity (AID 2283048); details: primary human coronary artery smooth muscle cells; actives raise or lower the signal;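 note: MIG protein level measured by ELISA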
[5] = read-out: serum amyloid A (SAA), SAA1 (gene 6288); assay: BSK_CASM3C_SAA: BioMAP Diversity Plus: CASM3C Assay for serum amyloid A (SAA) Biomarker Activity (AID 2283049); details: primary human coronary artery smooth muscle cells; actives raise or lower the signal;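 note: SAA protein level quantified by ELISA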
[6] = BSK_CASM3C_SRB: Viability Assessment in the BioMAP Diversity Plus: CASM3C Assay (AID 2283050); details: primary human coronary artery smooth muscle cells;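 note: total protein by SRB staining as cytotoxicity measure in parallel cultures; cells exposed to compound for 24 h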
[7] = read-out: Thrombomodulin, THBD (gene 7056); assay: BSK_CASM3C_Thrombomodulin: BioMAP Diversity Plus: CASM3C Assay for Thrombomodulin Biomarker Activity (AID 2283051); details: primary human coronary artery smooth muscle cells; actives raise or lower the signal;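 note: thrombomodulin protein level measured by ELISA 24 h after dosing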
[8] = read-out: Tissue Factor, F3 (gene 2152); assay: BSK_CASM3C_TissueFactor: BioMAP Diversity Plus: CASM3C Assay for Tissue Factor Biomarker Activity (AID 2283052); details: primary human coronary artery smooth muscle cells; actives raise or lower the signal;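 note: cell surface tissue factor protein level read by ELISA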
[9] = read-out: Interferon-gamma inducible Protein 10 (IP10), CXCL10 (gene 3627); assay: BSK_hDFCGF_IP10: BioMAP Diversity Plus: hDFCGF Assay for Interferon-gamma inducible Protein 10 (IP10) Biomarker Activity (AID 2283053); details: primary human foreskin fibroblasts; actives raise or lower the signal
In short: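 Human foreskin fibroblast primary cells (hDFCGF system) were dosed with chemical and assayed at 24 h; IP-10 measured by ELISA. Activity fitted bidirectionally relative to DMSO negative control as baseline.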

[10] = read-out: Urokinase-type plasminogen activator receptor (uPAR), PLAUR (gene 5329); assay: BSK_CASM3C_uPAR: BioMAP Diversity Plus: CASM3C Assay for Urokinase-type plasminogen activator receptor (uPAR) Biomarker Activity (AID 2283054); details: primary human coronary artery smooth muscle cells; actives raise or lower the signal;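 note: cell-surface uPAR protein level quantified by ELISA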

Row | Compound | outcome [1] | outcome [2] | outcome [3] | outcome [4] | outcome [5] | AC50 [6] | AC50 [7] | outcome [8] | AC50 [9] | outcome [10] | AC50 [3] | AC50 [4] | outcome [7] | AC50 [8] | outcome [9] | AC50 [1] | AC50 [2] | AC50 [5] | AC50 [10] | outcome [6]
1 | c1ccc(-c2cccc(-c3ccccc3)c2)cc1 | inactive | inactive | inactive | inactive | inactive | 33.5 µM (active) | 20 µM (active) | inactive | 29.5 µM (active) | inactive | – | – | – | – | – | – | – | – | – | –
2 | CCOC(=O)CC(=O)CCl | inactive | inactive | – | – | inactive | 25.7 µM (active) | – | – | – | inactive | 26.3 µM (active) | 31.6 µM (active) | inactive | 14 µM (active) | inactive | – | – | – | – | –
3 | CCOP(=O)(OCC)OC(=CCl)c1ccc(Cl)cc1Cl | – | – | – | inactive | – | 29.5 µM (active) | – | – | 36.4 µM (active) | – | 28.5 µM (active) | – | inactive | 24.9 µM (active) | – | 28.3 µM (active) | 28 µM (active) | 29.6 µM (active) | 30.2 µM (active) | –
4 | CN(C)C(=S)S | inactive | inactive | – | inactive | inactive | – | – | inactive | 18 µM (active) | inactive | 0.791 µM (active) | – | inactive | – | – | – | – | – | – | inactive
5 | CCOC(=O)CCN(SN(C)C(=O)Oc1cccc2c1OC(C)(C)C2)C(C)C | inactive | inactive | – | inactive | inactive | – | – | – | 37.1 µM (active) | – | 20 µM (active) | – | inactive | 8.62 µM (active) | – | – | – | – | 33.3 µM (active) | inactive
6 | CCCCCCCCCCCCc1cccc(S(=O)(=O)O)c1 | inactive | inactive | inactive | inactive | inactive | – | – | inactive | 12.7 µM (active) | inactive | – | – | inactive | – | – | – | – | – | – | inactive
7 | [Cl][Sn]([c]1ccccc1)([c]1ccccc1)[c]1ccccc1 | – | – | – | – | – | 0.688 µM (active) | 1.07 µM (active) | – | 0.0861 µM (active) | – | 0.134 µM (active) | 0.524 µM (active) | – | 1.37 µM (active) | – | 0.343 µM (active) | 0.599 µM (active) | 0.522 µM (active) | 0.351 µM (active) | –
8 | CCOP(=S)(OCC)OP(=S)(OCC)OCC | inactive | inactive | – | inactive | inactive | – | – | inactive | 29.6 µM (active) | inactive | 29 µM (active) | – | inactive | – | – | – | – | – | – | inactive
9 | Cc1ccccc1OP(=O)(Oc1ccccc1)Oc1ccccc1 | inactive | inactive | inactive | inactive | inactive | 8.32 µM (active) | – | inactive | 19 µM (active) | inactive | – | – | inactive | – | – | – | – | – | – | –
10 | CCC(C)(C#N)N=NC(C)(C#N)CC (stereo unspecified) | inactive | inactive | inactive | inactive | inactive | – | – | inactive | – | inactive | – | – | inactive | – | inactive | – | – | – | – | inactive
11 | O=c1oc2ccccc2c(O)c1C(CC(O)c1ccc(-c2ccc(Br)cc2)cc1)c1ccccc1 (stereo unspecified) | – | – | – | inactive | – | 13.9 µM (active) | – | – | 5.38 µM (active) | – | 19.1 µM (active) | – | inactive | 16.2 µM (active) | – | 19.1 µM (active) | 7.44 µM (active) | 0.0998 µM (active) | 21.8 µM (active) | –
12 | Cc1cc(C(C)(C)c2ccc(O)c(C)c2)ccc1O | inactive | inactive | – | inactive | – | 14.9 µM (active) | 3.01 µM (active) | – | – | – | 15.7 µM (active) | – | – | 8.57 µM (active) | inactive | – | – | 17 µM (active) | 17.1 µM (active) | –
13 | CC(C)O.CC(C)O.OCCN(CCO)CCO.OCCN(CCO)CCO.[Ti] | inactive | inactive | inactive | inactive | inactive | – | – | inactive | 30.9 µM (active) | inactive | – | – | inactive | – | – | – | – | – | – | inactive
14 | C[C@]12CC[C@@H](O)C[C@@H]1CC[C@@H]1[C@@H]2CC[C@]2(C)C(=O)CC[C@@H]12 | – | inactive | inactive | inactive | inactive | – | – | inactive | – | inactive | – | – | inactive | – | inactive | 29 µM (active) | – | – | – | inactive
15 | Clc1cccc(Cl)c1Cl | inactive | inactive | inactive | inactive | inactive | – | – | inactive | – | inactive | – | – | inactive | – | inactive | – | – | – | – | inactive
16 | O=C(CCl)NCO | inactive | inactive | inactive | inactive | inactive | – | – | inactive | – | inactive | – | – | inactive | – | inactive | – | – | – | – | inactive
17 | c1ccc2sc(SNC3CCCCC3)nc2c1 | inactive | inactive | inactive | inactive | inactive | – | – | inactive | – | inactive | – | – | inactive | – | inactive | – | – | – | – | inactive

Row | Compound | outcome [1] | outcome [2] | outcome [3] | outcome [4] | outcome [5] | AC50 [6] | AC50 [7] | outcome [8] | AC50 [9] | outcome [10] | AC50 [3] | AC50 [4] | outcome [7] | AC50 [8] | outcome [9] | AC50 [1] | AC50 [2] | AC50 [5] | AC50 [10] | outcome [6]
18 | O=[N+]([O-])c1ccc(Nc2ccccc2)cc1 | inactive | inactive | inactive | inactive | inactive | – | – | inactive | – | inactive | – | – | inactive | – | inactive | – | – | – | – | inactive
19 | O=C1C=CC(=O)c2ccccc21 | – | – | – | – | – | 8.33 µM (active) | 34.1 µM (active) | – | 1.55 µM (active) | – | 0.474 µM (active) | 30.1 µM (active) | – | 6.75 µM (active) | – | 10.8 µM (active) | 8.9 µM (active) | 3.37 µM (active) | 4.99 µM (active) | –
20 | CC1(C)[C@H](C(=O)O[C@H](C#N)c2cccc(Oc3ccccc3)c2)[C@@H]1/C=C(\Cl)C(F)(F)F | inactive | inactive | inactive | inactive | inactive | – | 5.06 µM (active) and 7.16 µM (active) | inactive | – | inactive | – | – | – | – | inactive | 3.39 µM (active) | – | – | – | inactive
21 | CCOP(=O)(OCC)SCCSCC | inactive | inactive | inactive | inactive | inactive | – | – | inactive | – | inactive | – | – | inactive | – | inactive | – | – | – | – | inactive
22 | O=[N+]([O-])c1cccc2ccccc12 | inactive | inactive | inactive | inactive | inactive | – | – | inactive | – | – | – | – | inactive | – | inactive | – | – | – | 20 µM (active) | inactive
23 | Cc1ccccc1OP(=O)(Oc1ccccc1C)Oc1ccccc1C | inactive | – | – | inactive | inactive | 30.1 µM (active) | – | inactive | 11.2 µM (active) | – | 24.3 µM (active) | – | inactive | – | – | – | 24.3 µM (active) | – | 20 µM (active) | –
24 | CC(C)N(C(=O)CCl)c1ccccc1 | – | – | – | – | – | 6.28 µM (active) | 2.75 µM (active) | – | 3.13 µM (active) | – | 6.4 µM (active) | 12.4 µM (active) | – | 20 µM (active) | – | 5.57 µM (active) | 6.89 µM (active) | 4.5 µM (active) | 11 µM (active) | –
25 | CCN(CC)C(=O)C(Cl)=C(C)OP(=O)(OC)OC | inactive | inactive | inactive | inactive | inactive | – | – | inactive | – | inactive | – | – | inactive | – | inactive | – | – | – | – | inactive
26 | CCCCOC(=O)COC(=O)c1ccccc1C(=O)OCCCC | inactive | inactive | inactive | inactive | inactive | – | – | inactive | – | inactive | – | – | inactive | – | inactive | – | – | – | – | inactive
27 | Cc1cc(Cl)ccc1OC(C)C(=O)O (stereo unspecified) | inactive | inactive | inactive | inactive | inactive | – | – | inactive | – | inactive | – | – | inactive | – | inactive | – | – | – | – | inactive
28 | Clc1cccc(Cl)c1 | inactive | inactive | inactive | inactive | inactive | – | – | inactive | – | inactive | – | – | inactive | – | inactive | – | – | – | – | inactive
29 | Cc1cccc(OP(=O)(Oc2cccc(C)c2)Oc2cccc(C)c2)c1 | inactive | – | inactive | inactive | inactive | – | – | inactive | – | inactive | – | – | inactive | – | inactive | – | 0.075 µM (active) | – | – | inactive
30 | Oc1ccc(Cc2ccc(O)cc2)cc1 | inactive | inactive | inactive | inactive | inactive | – | – | inactive | – | inactive | – | – | inactive | – | inactive | – | – | – | – | inactive
31 | CC(C)(C)c1cc([N+](=O)[O-])cc(C(C)(C)C)c1O | inactive | inactive | inactive | inactive | inactive | – | – | inactive | – | – | – | – | inactive | – | inactive | – | – | – | 11.8 µM (active) | inactive
32 | Oc1c(Cl)cc(Cl)cc1Cl | inactive | inactive | inactive | inactive | inactive | – | – | inactive | – | inactive | – | – | inactive | – | inactive | – | – | – | – | inactive
33 | OC(Cc1ccccc1Cl)(Cn1[nH]cnc1=S)C1(Cl)CC1 (stereo unspecified) | – | inactive | inactive | inactive | – | 31.4 µM (active) | – | – | 29.5 µM (active) | – | – | – | inactive | 15.3 µM (active) | – | 3.97 µM (active) | – | 5.29 µM (active) | 32.5 µM (active) | –
